High-throughput results (PubChem BioAssay)
Only some compounds are listed: those with a hit (about 1.4% of all), similar ones and a draw of the others.
Wee1 stabilizer: inhibitors of human Wee1 degradation | HeLa Luc-Wee1K328M stability, luciferase luminescence; 100% = proteasome inhibitor MG132 effect | 220,000 tested, 1.2% active | P30291 | AID 1321 | reporter increase, % at 5 µM;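 active = activation above the mean of all tested compounds plus 3 SD, set per screening run, cut at about 8.8% in these data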;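 also: cells exposed to compound for 20 h before luminescence read; 0% = DMSO alone and 100% = MG132 at 30 µM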
Target sequence (P30291 whole entry K328M): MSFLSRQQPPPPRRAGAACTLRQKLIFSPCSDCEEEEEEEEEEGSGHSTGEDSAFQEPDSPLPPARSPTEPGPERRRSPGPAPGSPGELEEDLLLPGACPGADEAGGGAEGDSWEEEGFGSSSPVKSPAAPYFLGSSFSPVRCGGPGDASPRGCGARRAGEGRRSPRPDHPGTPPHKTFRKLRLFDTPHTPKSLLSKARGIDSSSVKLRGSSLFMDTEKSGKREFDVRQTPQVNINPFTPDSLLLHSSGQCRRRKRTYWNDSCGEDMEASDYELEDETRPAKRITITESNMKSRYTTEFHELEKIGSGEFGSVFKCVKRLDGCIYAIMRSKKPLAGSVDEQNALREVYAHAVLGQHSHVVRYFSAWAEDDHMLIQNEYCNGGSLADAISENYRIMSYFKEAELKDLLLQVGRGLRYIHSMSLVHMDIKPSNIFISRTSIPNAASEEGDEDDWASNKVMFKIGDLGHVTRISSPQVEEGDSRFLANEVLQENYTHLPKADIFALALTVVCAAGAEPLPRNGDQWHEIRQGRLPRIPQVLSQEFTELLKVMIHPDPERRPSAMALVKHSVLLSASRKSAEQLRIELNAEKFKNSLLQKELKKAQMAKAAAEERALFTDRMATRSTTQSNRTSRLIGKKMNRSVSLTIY
TNF death inh: inhibitors of TNF-alpha induced necroptosis in Jurkat FADD-/- cells. Jurkat FADD-/- TNF necroptosis rescue, ATP luminescence, 24 h; 0 = TNF only, 100 = no-TNF cells. AID 463075. activation (protection from cell death), % at 10 µM. 220,000 tested, 0.068% active;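 active = activation, meaning protection from cell death, of at least 50% relative to plate controls; inactive = activation below 50%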;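 also: necroptosis triggered by 40 ng/mL TNF-alpha added together with compound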
HSV augment: HSV replication enhancement. HSV replication augmentation in cells, fold increase. maximum fold increase. 220,000 tested, 0.005% active. AID 1956; in the data active = maximum fold increase above about 1.5; tested in PC3 cells
V-ATPase pH: yeast V-ATPase proton transport regulation by pHLuorin | AID 504577 | response, % at 10 µM | 350,000 tested, 0.37% active | S. cerevisiae, pHLuorin cytosolic pH fluorescence; in the data active = response mostly above about 7.3%, no sharp cut-off; inactive = mostly below about 5.4%; also: actives read high
L929 necroptosis: blocks zVAD induced death of L929 cells | AID 1377 | L929 zVAD necroptosis rescue, ATP luminescence, 24 h; with zVAD 60 µM | 220,000 tested, 0.38% active | viability rescue, % at 10 µM;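 active = activation, scaled between plate controls, above about 75%, limit read from the data; inactive = activation under that limit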;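 also: 0% = zVAD with DMSO and 100% = DMSO alone without zVAD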
VATPase regulator: yeast V-ATPase proton transport regulation. shares compounds with V-ATPase pH. S. cerevisiae pHLuorin cytosolic pH. response, % at 10 µM. 980 tested, 2% active. AID 602197; in the data active = response above about 24%;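 also: plate controls were vehicle wells for no effect and positive control wells for full effect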
* hit, by the source's call; i = inactive; . = no result given.

SMILES	Wee1 stabilizer	TNF death inh	HSV augment	V-ATPase pH	L929 necroptosis	VATPase regulator
CCOCC(=O)Nc1ccc([N+](=O)[O-])cc1C	2	0	i	-1	2	.
O=C(NC1CCCCC1)NC1CC2CCC(C1)N2C(=O)NCc1ccccc1 (stereo not drawn)	5	1	.	.	0	.
COC(=O)c1cc(Br)c(=O)n(-c2cc(C)on2)c1	2	0	i	8.0*	0	-3
Cc1ccc(-c2cn(-c3ccccc3)c(SCC(N)=O)n2)cc1C	-1	1	.	-2	3	.
O=S(=O)(c1ccccc1)N1N=C(c2ccccc2)CC1c1ccccc1 (stereo not drawn)	-1	-2	i	2	-1	.
C[C@@H]1CN([C@H](C)CO)C(=O)c2cc(Br)cnc2O[C@@H]1CN(C)C(=O)Cc1ccccc1	.	.	.	-6	.	.
Cn1c(SCC(=O)Nc2ccc(Br)cn2)nnc1C1CC1	.	.	.	7	.	.
COc1ccc(CNC(=O)C2=CC(c3ccc(C)cc3)=NS(=O)(=O)N2C)cc1	.	.	.	0	.	.
C[C@H](c1ccccc1)n1nnc(COCc2ccccc2)c1C#CCOCc1ccccc1	.	2	i	9.9*	0	1
CC(C)CC1C(=O)N(Cc2cn(CCC3OCCCO3)nn2)CCS(=O)(=O)N1Cc1ccc(-c2ccc(F)cc2)cc1 (stereo not drawn)	.	.	.	5.5*	.	0
CCCCn1c(N)c(N(CC)C(=O)c2cccc(OCc3ccccc3)c2)c(=O)[nH]c1=O	.	.	.	11*	.	0
COCOCCn1cc(CN2CCS(=O)(=O)N(Cc3ccc(-c4ccc(OC)nc4)cc3)C(C)C2=O)nn1 (stereo not drawn)	.	.	.	7.8*	.	-2
CC(C)(C)n1nc(-c2ccc(Cl)cc2)c2c(N)ncnc21	-5	-5	i	3	72	.
N#Cc1ccc(C(=O)Nc2cccc3ccccc23)c(F)c1	.	.	.	-6	.	.
C=C(C)CSc1nnc(-c2ccc(OC)c(OC)c2)n1N	0	0	i	8.7*	1	1
O=c1[nH]c(CN2CCN(c3ccccc3O)CC2)nc2ccccc12	3	-5	i	14*	0	0
CCOC(=O)c1n[nH]c(=O)c2ccccc12	3	1	i	0	0	.
Oc1ccc(-c2cnc3ccccc3n2)cc1	.	.	.	7	.	.
Cc1ccc(C2=N/C(=C\c3c(C)nn(-c4ccccc4)c3N3CCCC3)C(=O)O2)cc1	-1	1	i	71*	0	-6
CC(C)c1ccccc1-n1c(-c2cccnc2)n[nH]c1=S	4	-1	i	1	0	.
CCCCCn1nc(C(=O)N(CCOC)c2c(N)n(CCCC)c(=O)[nH]c2=O)c2ccccc2c1=O	.	.	.	13*	.	-2
Cc1cc(C)c2ccc3c(C)c(C)nc3c2[nH]1	1	-1	i	-3	1	.
Cc1ccc(-n2ncc3c2CC(C)(C)CC3NC(=O)c2ccccn2)cc1 (stereo not drawn)	.	.	.	5	.	.
COc1ccc(CNC(=O)Cc2c[nH]c3ccccc23)cc1OC	.	.	.	0	.	.
CCOC(=O)CCCNC(=O)COC(=O)CCC(=O)c1ccc(F)cc1	-1	0	i	1	0	-3
SMILES	Wee1 stabilizer	TNF death inh	HSV augment	V-ATPase pH	L929 necroptosis	VATPase regulator
COc1ccc(/C=C2\CCn3c2nc2cc(C(=O)O)ccc2c3=O)cc1O	2	1	i	10*	0	2
COc1ccc(CC(=O)Nc2nc3ccccc3[nH]2)cc1	1	3	i	6	1	.
Cc1cccc(C(=O)OCC(=O)N2CCN(C(=O)c3ccco3)CC2)c1O	.	.	.	5	.	.
CC(CC(=O)Nc1ccc(S(=O)(=O)N2CCOCC2)cc1)c1ccccc1 (stereo not drawn)	0	3	i	3	0	.
CCC(NC(=O)c1ccc(C#CC2(O)CCCCC2)cc1)C(=O)O (stereo not drawn)	1	0	i	12*	1	-1
Clc1ccc(C=NNc2ccccn2)c(Cl)c1	.	.	.	2	.	.
O=C(COC(=O)c1ccc(Cl)nc1)Nc1ccc(Cl)cc1	.	.	.	-2	.	.
Cc1ccc(C(=O)OCC(=O)NCc2cccs2)cc1	2	1	i	9.9*	0	3
